5 compounds from PubChem BioAssay (NCATS) can be followed below.

For test [1], the target named is Estrogen receptor (Homo sapiens) (UniProt P03372). Put plainly: qHTS assay for small molecule antagonists of estrogen receptor alpha signaling (AID 588513; active = well fitted curve in the direction sought with a large enough effect in the signal ratio, with a control signal flat, not every such curve was filed as active; the % refers to the signal ratio; note: % is set by controls: 0 for no effect and ±100 for the full control effect). Summed up: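 Beta-lactamase reporter, antagonist mode, HEK 293 GripTite cells; 0.5nM E2 stimulus, 18 h, 37 C; CCF4 dye 2 h RT; fluorescence. IC50 and efficacy from Hill fits, normalized to E2 and DMSO.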
Estrogen receptor (Homo sapiens), sequence (P03372 whole entry, looked up): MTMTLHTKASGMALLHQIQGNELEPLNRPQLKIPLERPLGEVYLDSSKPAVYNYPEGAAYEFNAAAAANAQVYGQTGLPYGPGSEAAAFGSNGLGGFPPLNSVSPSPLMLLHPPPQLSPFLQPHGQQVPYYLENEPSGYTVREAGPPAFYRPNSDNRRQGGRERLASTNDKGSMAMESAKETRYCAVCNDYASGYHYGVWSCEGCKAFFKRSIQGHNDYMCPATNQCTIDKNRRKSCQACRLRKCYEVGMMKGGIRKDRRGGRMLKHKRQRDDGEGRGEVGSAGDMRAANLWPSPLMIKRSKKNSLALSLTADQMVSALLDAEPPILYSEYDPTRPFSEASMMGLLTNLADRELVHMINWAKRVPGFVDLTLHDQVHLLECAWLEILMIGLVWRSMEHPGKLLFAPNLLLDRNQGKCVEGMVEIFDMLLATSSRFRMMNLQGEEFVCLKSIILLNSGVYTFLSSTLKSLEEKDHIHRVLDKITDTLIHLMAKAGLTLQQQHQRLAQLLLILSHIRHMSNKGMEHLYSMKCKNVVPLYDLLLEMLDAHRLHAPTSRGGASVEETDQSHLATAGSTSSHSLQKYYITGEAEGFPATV
Test [2] has the same target. Description: qHTS assay for small molecule agonists of estrogen receptor alpha signaling (AID 588514).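 Note: 0% = vehicle only and 100% = reference agonist; nearly all actives have a fitted effect of over 70% in size.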 The gist of the method:
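ER-alpha-UAS-bla GripTite HEK293 cells, 5000/well in 2% charcoal/dextran-stripped FBS medium, treated with compound titrations 18 h at 37 C. CCF4 beta-lactamase read by fluorescence after 2 h RT; normalised to 20 nM 17-beta-estradiol (100%) and DMSO (0%), Hill fit for EC50 and efficacy.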

The target in test [3] is Peroxisome proliferator-activated receptor gamma (Homo sapiens) (UniProt P37231). Put plainly: qHTS assay for small molecule agonists of peroxisome proliferator-activated receptor gamma signaling (AID 588536; active = well fitted curve in the direction sought with a large enough effect in the signal ratio, with a control signal flat, not every such curve was filed as active; the % refers to the signal ratio;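 note: 0% = DMSO basal wells and 100% = rosiglitazone at 2 µM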). Summed up: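 Test agents, titrated, stimulated HEK293 UAS-bla cells overnight (16 h, 37 C). Substrate CCF4 was then added for two hours at room temperature before fluorescence reading.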
Peroxisome proliferator-activated receptor gamma (Homo sapiens), sequence (P37231 whole entry, looked up): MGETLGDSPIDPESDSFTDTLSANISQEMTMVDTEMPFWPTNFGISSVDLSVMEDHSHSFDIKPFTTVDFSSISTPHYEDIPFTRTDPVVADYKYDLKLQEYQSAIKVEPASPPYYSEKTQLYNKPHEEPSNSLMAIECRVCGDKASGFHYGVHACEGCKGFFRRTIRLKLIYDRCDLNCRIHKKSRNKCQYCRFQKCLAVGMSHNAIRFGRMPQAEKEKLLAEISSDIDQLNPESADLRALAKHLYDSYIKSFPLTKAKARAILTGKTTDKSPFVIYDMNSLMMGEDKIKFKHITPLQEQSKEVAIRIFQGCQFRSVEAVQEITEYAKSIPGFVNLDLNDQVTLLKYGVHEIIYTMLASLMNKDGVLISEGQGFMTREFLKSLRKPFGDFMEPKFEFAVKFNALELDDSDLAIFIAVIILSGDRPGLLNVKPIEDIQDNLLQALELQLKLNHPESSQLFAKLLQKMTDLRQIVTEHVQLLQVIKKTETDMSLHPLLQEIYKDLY

Test [4] is described as follows: qHTS assay for small molecule agonists of retinoid X receptor alpha signaling (AID 588544).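 For activation: 0% = DMSO basal wells and 100% = reference agonist.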 Particulars: HEK293T RXRa-UAS-bla, beta-lactamase reporter, 18 h; 530 nm emission.
In test [5] the target is Retinoic acid receptor RXR-alpha (Homo sapiens) (UniProt P19793). The description is as above.
Retinoic acid receptor RXR-alpha (Homo sapiens), sequence (P19793 whole entry, looked up): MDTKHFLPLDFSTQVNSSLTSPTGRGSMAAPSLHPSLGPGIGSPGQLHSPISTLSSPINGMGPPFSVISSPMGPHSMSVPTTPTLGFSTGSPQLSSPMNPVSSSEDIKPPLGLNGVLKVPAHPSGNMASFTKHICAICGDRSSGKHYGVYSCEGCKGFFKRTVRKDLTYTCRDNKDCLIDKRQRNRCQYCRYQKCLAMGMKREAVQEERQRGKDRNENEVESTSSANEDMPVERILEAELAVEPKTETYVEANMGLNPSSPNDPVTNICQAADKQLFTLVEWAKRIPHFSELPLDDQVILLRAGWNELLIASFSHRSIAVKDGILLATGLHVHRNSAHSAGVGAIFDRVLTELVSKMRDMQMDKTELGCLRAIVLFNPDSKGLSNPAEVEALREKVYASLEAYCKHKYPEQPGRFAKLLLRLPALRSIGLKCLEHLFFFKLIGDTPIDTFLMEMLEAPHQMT
Test [6] has as its target Thyroid hormone receptor beta (Homo sapiens) (UniProt P10828). Put plainly: qHTS assay for small molecule agonists of thyroid hormone receptor beta signaling (AID 588545).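 Note: 0% = DMSO only and 100% = 10 nM T3.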 Summed up:
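Beta-lactamase reporter activity under TR response element control is measured in HEK 293 cells after 18 hrs compound exposure. Signal is ratiometric CCF4 fluorescence, 460/530 nm.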

The nature of test [7]: qHTS assay for small molecule antagonists of retinoid X receptor alpha signaling (AID 588546; active = well fitted inhibition curve with a large enough effect in the signal ratio, with a control signal flat, not every such curve was filed as active; the % refers to the signal ratio;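 note: cells stimulated with 9-cis-retinoic acid as agonist; % is set by controls: 0 for no effect and ±100 for the full control effect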). The conditions noted are these: HEK293T RXRa-UAS-bla, beta-lactamase ratio, antagonist mode; measured here: W530 green channel, cytotoxicity proxy. The gist of the method: (§1)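 Beta-lactamase reporter inhibition, read as CCF4 fluorescence ratio (ex 405, em 460/530 nm) after 2 h at RT. HEK293T UAS-bla cells, 2500/well, were stimulated with 9-cis-RA at 500 or 100 nM final alongside test compound for 18 h at 37 C.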

The target of test [8] is Retinoic acid receptor RXR-alpha (Homo sapiens) (UniProt P19793). Described as above. Particulars: HEK293T RXRa-UAS-bla, beta-lactamase ratio, antagonist mode. Summed up:
as §1

For test [9], the target named is Thyroid hormone receptor beta (Homo sapiens) (UniProt P10828). Description: qHTS assay for small molecule antagonists of thyroid hormone receptor beta signaling (AID 588547; active = well fitted inhibition curve with a large enough effect in the signal ratio, with a control signal flat, not every such curve was filed as active; the % refers to the signal ratio;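 note: cells stimulated with 0.4 nM T3 agonist during compound exposure; series mostly up to about 77 µM; % is set by controls: 0 for no effect and ±100 for the full control effect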). The conditions noted are these: TR-UAS-bla HEK293, beta-lactamase ratio, antagonist mode, 18 h. The gist of the method: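 Inhibition of T3-driven (0.4nM final) beta-lactamase reporter activity was measured over 0.59 nM to 92 uM compound after 18 h at 37 C. The cells were GripTite HEK293 TR-UAS-bla in charcoal/dextran-stripped serum, with CCF4 ratio read-out and IC50 from Hill fits.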
Thyroid hormone receptor beta (Homo sapiens), sequence (P10828 whole entry, looked up): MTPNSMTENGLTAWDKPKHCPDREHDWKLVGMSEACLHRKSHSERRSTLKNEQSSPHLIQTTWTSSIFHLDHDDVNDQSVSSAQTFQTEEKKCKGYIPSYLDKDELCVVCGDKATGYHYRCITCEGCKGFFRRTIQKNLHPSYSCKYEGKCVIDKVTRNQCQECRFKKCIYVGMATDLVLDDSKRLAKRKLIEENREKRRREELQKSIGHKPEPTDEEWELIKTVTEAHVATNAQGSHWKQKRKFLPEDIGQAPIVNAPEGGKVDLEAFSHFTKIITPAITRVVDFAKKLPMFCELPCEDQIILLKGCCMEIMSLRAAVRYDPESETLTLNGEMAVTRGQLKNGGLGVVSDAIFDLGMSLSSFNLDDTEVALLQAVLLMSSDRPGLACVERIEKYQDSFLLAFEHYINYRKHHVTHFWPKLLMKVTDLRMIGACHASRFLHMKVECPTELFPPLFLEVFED

Test [10] in a line: qHTS assay for small molecule activators of the p53 signaling pathway (AID 651743; active = well fitted activation curve with a large enough effect in the signal ratio, not every such curve was filed as active; the % refers to the signal ratio; note: series mostly up to about 92 µM; % of control where 0% means no effect). Particulars: HCT-116 p53RE-bla, beta-lactamase FRET ratio, 16 h; activation: stronger effect = higher value. The gist of the method:
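Read-out is fluorescence intensity from the LiveBLAzer B/G FRET substrate, added for 2 hours at room temperature after HCT-116 p53RE-bla cells had been incubated with compounds for 16 hours at 37 C.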

Test [11] in a line: qHTS assay for environmental chemicals that activate the Aryl hydrocarbon Receptor (AhR) signaling pathway (AID 651777; active = well fitted curve in the direction sought with a large enough effect; an effect the other way counts as inactive or inconclusive; note: % of control where 0% means no effect; nearly all actives have a fitted effect of over 15% in size). Particulars: 1A2-DRE human hepatoma cells, luciferase, 24 h; activation: stronger effect = higher value. Summed up:
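Luminescence (One-Glo, 30 min, room temperature) reports AhR-driven luciferase in stably transfected human hepatoma cells bearing DRE and CYP1A2 promoter. Cells (1,200/well) were treated with compound for 24 hr at 37 C in qHTS format.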

Test [12] deals with Peroxisome proliferator-activated receptor alpha (Homo sapiens) (UniProt Q07869). Description: qHTS assay for small molecule agonists of the peroxisome proliferator-activated receptor alpha (PPARalpha) signaling pathway (AID 651778; active = well fitted curve in the direction sought with a large enough effect; an effect the other way counts as inactive or inconclusive; note: % of control where 0% means no effect). The conditions noted are these: PathHunter PPARalpha complementation, chemiluminescence, 6 h; max response: stronger effect = higher value. The gist of the method:
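Chemiluminescence from complemented enzyme reported PPARalpha activation in cells after 6 hr of compound treatment at 37 C. The detection reagent was incubated for 60 min at room temperature, and compounds were scored as agonists.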

The nature of test [13]: qHTS assay for small molecule agonists of the antioxidant response element (ARE) signaling pathway measured by Nrf2-dependant transcriptional activity (AID 720636; active = well fitted curve in the direction sought with a large enough effect in the repeat runs; an effect the other way counts as inactive or inconclusive; note: % of control where 0% means no effect). Summed up:
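Nrf2-dependent transcription read as ONE-Glo luciferase signal from ARE-luc HepG2 reporter cells after 16 hr compound treatment at 37 C, 5% CO2, in assay medium with 1% dialyzed FBS.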

Test [14] in a line: qHTS assay for small molecule agonists of the antioxidant response element (ARE) signaling pathway measured by Nrf2-dependant transcriptional activity - cell viability counter screen (AID 720653; active = well fitted curve in the direction sought with a large enough effect in the repeat runs; an effect the other way counts as inactive or inconclusive; note: % is set by controls: 0 for no effect and ±100 for the full control effect). Particulars: ARE-bla HepG2 viability, CellTiter-Glo ATP luminescence, 16 h; max response: stronger effect = lower value. Summed up: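 Cytotoxicity counter screen: intracellular ATP quantified by CellTiter-Glo luminescence in the same ARE-bla HepG2 plates, after 16 h compound exposure and a 2 h beta-lactamase substrate step.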

A short description of test [15]: qHTS assay for cell viability of HEK293 cells (AID 743288; active = well fitted curve in the direction sought with a large enough effect; an effect the other way counts as inactive or inconclusive; note: % is set by controls: 0 for no effect and ±100 for the full control effect; nearly all actives have a fitted effect of over 50% in size). The conditions noted are these: ATP luminescence (CellTiter-Glo), 18 h; max response: stronger effect = lower value. Summed up:
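Environmental chemicals tested in qHTS format against parental HEK293 cells; 18 h treatment, 37 C; read-out ATP luminescence (CellTiter-Glo), 30 min RT development.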

Test [16] can be described thus: qHTS assay for cell viability of the p53RE-bla HCT-116 cell line (AID 743292; active = well fitted curve in the direction sought with a large enough effect; an effect the other way counts as inactive or inconclusive; note: % is set by controls: 0 for no effect and ±100 for the full control effect; nearly all actives have a fitted effect of over 55% in size). Summed up: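 ATP-based luminescent viability (CellTiter-Glo, 30 min RT) after 16 h compound treatment at 37 C of p53RE-bla HCT-116 cells, seeded at 4,000 cells/well and rested 5 h before dosing.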
Test [17] has as its target Nuclear receptor subfamily 1 group I member 2 (Rattus norvegicus) (UniProt Q9R1A7). Put plainly: qHTS assay for small molecule activators of the rat pregnane X receptor (rPXR) signaling pathway (AID 651751; call rule not given here; note: 0% is about no effect). Particulars: rPXR reporter cells, luciferase (One-Glo), 24 h.
In test [18] the target is Peroxisome proliferator-activated receptor delta (Homo sapiens) (UniProt Q03181). Put plainly: qHTS assay for small molecule agonists of peroxisome proliferator-activated receptor delta signaling (AID 588534).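 Note: 0% = DMSO basal wells and 100% = positive control agonist at 10 µM.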 Summed up: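 Cells carrying a PPAR-delta beta-lactamase reporter were treated with compounds for 18 h at 37 °C in agonist mode. CCF4 fluorescence was read after 2 h; EC50 and efficacy from Hill fits.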
Peroxisome proliferator-activated receptor delta (Homo sapiens), sequence (Q03181 whole entry, looked up): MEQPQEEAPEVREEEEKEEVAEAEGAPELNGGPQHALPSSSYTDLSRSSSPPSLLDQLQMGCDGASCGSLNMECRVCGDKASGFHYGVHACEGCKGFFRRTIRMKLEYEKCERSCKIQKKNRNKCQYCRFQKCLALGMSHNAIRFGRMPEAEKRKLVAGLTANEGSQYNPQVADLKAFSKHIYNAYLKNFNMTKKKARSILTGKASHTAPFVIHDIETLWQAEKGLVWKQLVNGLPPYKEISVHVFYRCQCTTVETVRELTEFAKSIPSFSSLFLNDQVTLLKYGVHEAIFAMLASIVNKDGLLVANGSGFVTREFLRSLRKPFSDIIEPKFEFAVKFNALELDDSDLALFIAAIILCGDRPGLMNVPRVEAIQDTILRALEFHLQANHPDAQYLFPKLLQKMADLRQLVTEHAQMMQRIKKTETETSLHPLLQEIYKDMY

In test [19] the target is Peroxisome proliferator-activated receptor gamma (Homo sapiens) (UniProt P37231). Put plainly: qHTS assay for small molecule antagonists of peroxisome proliferator-activated receptor gamma signaling (AID 588537; active = well fitted inhibition curve with a large enough effect in the signal ratio, with a control signal flat, not every such curve was filed as active; the % refers to the signal ratio;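 note: reporter cells co-stimulated with 50 nM rosiglitazone agonist during compound treatment; % of control where 0% means no effect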). Summed up:
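Antagonist mode, beta-lactamase reporter in HEK293; charcoal/dextran FBS 1%; 3000 cells/well, 37 C 6-6.5 h; cpd titration + rosiglitazone 50 nM final, 16 h 37 C; CCF4, 2 h RT; 460/530 nm; Hill fit → IC50, efficacy.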

In test [20] the target is Vitamin D3 receptor (Homo sapiens) (UniProt P11473). Description: qHTS assay for small molecule antagonists of vitamin D receptor signaling (AID 588541). The gist of the method: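 Antagonist-mode beta-lactamase reporter assay: HEK293T VDR-UAS-bla cells were exposed to titrated compound alongside 1-alpha,25-dihydroxyvitamin D3 at 3 nM final for 16 h. Values were normalized to the 50 nM agonist control and DMSO basal, with IC50 and efficacy from Hill equation fits.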
Vitamin D3 receptor (Homo sapiens), sequence (P11473 whole entry, looked up): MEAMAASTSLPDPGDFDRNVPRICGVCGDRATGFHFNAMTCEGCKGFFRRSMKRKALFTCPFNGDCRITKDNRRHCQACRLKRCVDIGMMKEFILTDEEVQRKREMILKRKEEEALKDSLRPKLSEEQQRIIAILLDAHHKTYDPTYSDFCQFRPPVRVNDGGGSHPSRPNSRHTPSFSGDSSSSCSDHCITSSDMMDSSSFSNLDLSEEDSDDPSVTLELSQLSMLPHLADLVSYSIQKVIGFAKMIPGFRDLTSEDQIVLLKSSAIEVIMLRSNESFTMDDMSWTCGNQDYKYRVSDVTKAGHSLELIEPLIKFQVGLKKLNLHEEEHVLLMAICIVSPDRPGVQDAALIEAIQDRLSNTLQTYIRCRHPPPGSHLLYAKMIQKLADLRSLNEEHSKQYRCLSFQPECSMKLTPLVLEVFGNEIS

Inconclusive results are not listed. Calls of active or inactive are those of the source. Unless noted, calls come from the whole dose curve.

Nuclear receptor subfamily 1 group I member 2 (Rattus norvegicus), sequence (Q9R1A7 whole entry, looked up): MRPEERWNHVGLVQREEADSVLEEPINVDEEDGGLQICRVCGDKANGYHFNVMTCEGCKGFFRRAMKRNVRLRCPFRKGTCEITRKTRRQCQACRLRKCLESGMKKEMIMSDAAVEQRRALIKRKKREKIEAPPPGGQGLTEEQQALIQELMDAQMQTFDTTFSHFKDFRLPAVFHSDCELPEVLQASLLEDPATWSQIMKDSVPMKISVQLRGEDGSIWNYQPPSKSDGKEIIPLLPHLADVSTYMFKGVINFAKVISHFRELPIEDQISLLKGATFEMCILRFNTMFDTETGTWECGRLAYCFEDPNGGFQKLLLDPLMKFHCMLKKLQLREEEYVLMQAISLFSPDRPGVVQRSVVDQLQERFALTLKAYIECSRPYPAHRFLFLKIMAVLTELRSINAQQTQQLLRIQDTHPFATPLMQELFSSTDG
Peroxisome proliferator-activated receptor alpha (Homo sapiens), sequence (Q07869 whole entry, looked up): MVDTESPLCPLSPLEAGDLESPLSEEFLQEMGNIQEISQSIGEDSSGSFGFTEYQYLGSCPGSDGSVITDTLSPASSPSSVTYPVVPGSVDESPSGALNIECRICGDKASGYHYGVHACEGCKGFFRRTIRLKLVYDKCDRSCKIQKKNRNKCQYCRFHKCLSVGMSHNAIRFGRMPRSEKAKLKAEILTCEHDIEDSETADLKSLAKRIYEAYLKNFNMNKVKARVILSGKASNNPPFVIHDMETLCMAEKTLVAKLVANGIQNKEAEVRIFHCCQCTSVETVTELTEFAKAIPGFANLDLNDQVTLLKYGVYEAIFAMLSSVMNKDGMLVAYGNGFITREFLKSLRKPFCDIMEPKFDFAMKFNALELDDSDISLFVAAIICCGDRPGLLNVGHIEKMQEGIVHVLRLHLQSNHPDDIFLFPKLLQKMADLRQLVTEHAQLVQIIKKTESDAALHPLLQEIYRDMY

As to `Clc1ccc(C(Cl)(Cl)Cl)cc1`, the Potency entry in test [1], in test [2], in test [3], in test [5], in test [6] and in [13] was “inactive” throughout. Moreover, in [16], the Potency entry is “inactive”. The max response in test [4] was -6.16%; in test [7], -19.4%; in test [8] it was -3.2% (inactive); in test [12], -0.649% (inactive); in test [14], -2.36% (inactive); in test [15], -0.236% (inactive). In addition, the max response in test [17] was 2.13% (inactive). The activity change % (negative = inhibition) in [9] was -0.364% (inactive). In addition, the activation in test [10] was -4.01% (inactive); in test [11], 0.701% (inactive).
Consider `Brc1c(Br)c(Br)c(Br)c(Br)c1Br`, for which the Potency entry in test [1], in test [2], in test [19], in test [5], in test [6] and in test [16] was “inactive” in each case. In addition, in [18], the outcome was inactive. Also, the max response is -7.75% in [4]; -6.9% in test [7]; 0.275% (inactive) in test [8]; -0.494% (inactive) in test [12]; 3.38% (inactive) in [14]; 0.884% (inactive) in test [17]. Moreover, the activation in [10] is 2.23% (inactive); in test [11], 2.18% (inactive).
Take `CCC(C)n1c(=O)[nH]c(C)c(Br)c1=O` (configuration not stated): the Potency entry in test [1], in test [2], in test [3], in test [19], in test [20] and in [5] was “inactive” throughout. Further, the Potency result in test [6], in [13] and in test [16] was “inactive” throughout. Also, the max response was -12.2% in test [7]; 5.41% (inactive) in test [8]; -0.488% (inactive) in test [12]; 4.81% (inactive) in test [14]; -3.11% (inactive) in [15]; -6.26% (inactive) in test [17]. In addition, the activation in test [10] was -1.24% (inactive); in test [11], 4.91% (inactive).
`CN(C)P(=O)(N(C)C)N(C)C`: the Potency result in test [1], in test [2], in test [3], in test [19], in test [20] and in test [5] was “inactive” throughout. Further, the Potency entry in test [6], in test [13] and in test [16] was “inactive” each time. Further, the compound was classed as inactive in [18]. The max response was -16.8% in test [4]; -10.5% in test [7]; -0.0212% (inactive) in [8]; 0.0783% (inactive) in test [12]; -5.07% (inactive) in test [14]; 0.472% (inactive) in test [15]. Further, in test [17], the max response is -0.946% (inactive). Further, the activity change % (negative = inhibition) in [9] is -0.373% (inactive). Moreover, the values for the activation in [10] and in test [11] were -2.55% (inactive) and 0.845% (inactive), respectively.
Take `CC(C)(C)C(=O)[C@@H](Oc1ccc(Cl)cc1)n1cncn1`: the Potency entry in test [1], in [2], in [3], in test [19], in [5] and in [6] was “inactive” each time. Further, the Potency entry in test [13] and in test [16] was “inactive” in each case. Also, the compound was called inactive in [18]. Besides, the max response in test [4] is 9.03%; in [7], -6.66%; in test [8] it was 9.68% (inactive); in [12], -2.73% (inactive); in [14], 0.855% (inactive); in [15], -4.89% (inactive). The activity change % (negative = inhibition) in test [9] is -10.6% (inactive). In addition, the activation in test [10] is 0.216% (inactive); in test [11] it was 5.12% (inactive).
